From ChEMBL document CHEMBL3988442, “University of Dundee, Small-Polar-MMV Screening Library” (2021)
For some of these results: Results with a measured potency or affinity are listed apart.

Tests used:
Design in all cases: scale not given: direction of the effect not stated beside the values
[1] = molecular target: Protein translocase subunit SecA (Escherichia coli (strain K12)) (UniProt P10408); assay: Assay to Identify E. coli SecA ATPase Inhibitors; format: functional; conditions: 30 µM
[2] = molecular target: T1, Ubiquitin-activating enzyme e1, putative (Leishmania donovani (strain BPK282A1)) (UniProt E9BSI1); assay: Leishmania donovani Ubiquitin Activating Enzyme (LdE1); format: functional; conditions: 30 µM
T1 sequence (whole entry): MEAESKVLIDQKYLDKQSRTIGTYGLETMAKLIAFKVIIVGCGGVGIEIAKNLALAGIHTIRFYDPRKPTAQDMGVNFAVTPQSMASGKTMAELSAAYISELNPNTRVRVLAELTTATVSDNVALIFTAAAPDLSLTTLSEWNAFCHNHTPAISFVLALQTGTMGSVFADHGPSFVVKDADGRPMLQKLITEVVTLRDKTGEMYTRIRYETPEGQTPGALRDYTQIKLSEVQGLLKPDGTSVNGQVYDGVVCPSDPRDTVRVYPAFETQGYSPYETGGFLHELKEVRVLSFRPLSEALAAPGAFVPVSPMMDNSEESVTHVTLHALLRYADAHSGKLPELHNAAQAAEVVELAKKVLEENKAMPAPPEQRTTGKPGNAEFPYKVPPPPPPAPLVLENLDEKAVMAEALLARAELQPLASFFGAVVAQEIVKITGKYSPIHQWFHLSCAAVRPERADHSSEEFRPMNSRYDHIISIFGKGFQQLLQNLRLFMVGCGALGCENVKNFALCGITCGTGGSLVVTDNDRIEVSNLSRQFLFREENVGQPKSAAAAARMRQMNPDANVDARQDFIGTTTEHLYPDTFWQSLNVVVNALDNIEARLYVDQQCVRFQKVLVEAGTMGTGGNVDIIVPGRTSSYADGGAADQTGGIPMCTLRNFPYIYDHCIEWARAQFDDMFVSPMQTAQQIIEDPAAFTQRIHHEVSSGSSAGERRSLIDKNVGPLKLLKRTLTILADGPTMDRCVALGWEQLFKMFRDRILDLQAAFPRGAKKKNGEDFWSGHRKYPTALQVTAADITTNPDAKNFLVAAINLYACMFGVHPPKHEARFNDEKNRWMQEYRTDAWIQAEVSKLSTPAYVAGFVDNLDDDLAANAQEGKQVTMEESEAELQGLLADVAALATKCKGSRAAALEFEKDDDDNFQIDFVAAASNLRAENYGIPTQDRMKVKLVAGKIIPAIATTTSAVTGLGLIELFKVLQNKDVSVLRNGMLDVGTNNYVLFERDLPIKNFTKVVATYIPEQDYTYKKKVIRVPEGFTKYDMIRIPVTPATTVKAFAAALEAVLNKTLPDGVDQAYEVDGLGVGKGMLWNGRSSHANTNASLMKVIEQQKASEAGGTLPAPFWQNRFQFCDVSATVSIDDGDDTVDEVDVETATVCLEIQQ

[3] = molecular target: AMP-activated protein kinase, AMPK (Homo sapiens) (UniProt P54646+O43741+P54619+Q9UGJ0+Q9Y478+Q13131+Q9UGI9); assay: AMP-dependent Kinase enzyme assay. An in vitro enzyme assay that detects ADP turnover that is directly proportional to AMPK activity. This uses naive AMPK that is activated during the assay with MK-8722; format: functional; conditions: 30 µM
[4] = molecular target: Sialic acid-binding Ig-like lectin 9 (Homo sapiens) (UniProt Q9Y336); assay: Hs-Siglec9 ALPHAscreen SOP 20170721; conditions: 10 µM
Sequence of Sialic acid-binding Ig-like lectin 9 (Homo sapiens) (Q9Y336 whole entry): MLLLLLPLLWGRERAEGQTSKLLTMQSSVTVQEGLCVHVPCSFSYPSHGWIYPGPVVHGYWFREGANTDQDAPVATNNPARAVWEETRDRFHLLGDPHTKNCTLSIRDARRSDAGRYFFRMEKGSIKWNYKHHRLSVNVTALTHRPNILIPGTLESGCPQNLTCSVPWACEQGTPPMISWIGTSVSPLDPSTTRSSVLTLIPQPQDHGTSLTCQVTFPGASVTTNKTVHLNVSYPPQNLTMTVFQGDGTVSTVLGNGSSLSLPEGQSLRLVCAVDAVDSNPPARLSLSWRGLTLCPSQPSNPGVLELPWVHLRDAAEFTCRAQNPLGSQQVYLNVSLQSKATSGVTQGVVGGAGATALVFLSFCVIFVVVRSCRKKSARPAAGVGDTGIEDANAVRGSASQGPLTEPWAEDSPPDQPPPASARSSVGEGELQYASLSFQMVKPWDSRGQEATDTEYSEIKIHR

Trypanosoma cruzi = assay: Trypanosoma cruzi phosphomannomutase and mannose-1-phosphate guanylyltransferase assay; format: functional; conditions: 10 µM
[5] = molecular target: T2, Arginase-2, mitochondrial (Homo sapiens) (UniProt P78540); assay: in vitro enzyme assay to detect the production of urea directly proportional to the activity of Arginase II; format: functional; conditions: 33.3 µM; note: in the data most compounds retested in dose-response had high values
T2 sequence (whole entry): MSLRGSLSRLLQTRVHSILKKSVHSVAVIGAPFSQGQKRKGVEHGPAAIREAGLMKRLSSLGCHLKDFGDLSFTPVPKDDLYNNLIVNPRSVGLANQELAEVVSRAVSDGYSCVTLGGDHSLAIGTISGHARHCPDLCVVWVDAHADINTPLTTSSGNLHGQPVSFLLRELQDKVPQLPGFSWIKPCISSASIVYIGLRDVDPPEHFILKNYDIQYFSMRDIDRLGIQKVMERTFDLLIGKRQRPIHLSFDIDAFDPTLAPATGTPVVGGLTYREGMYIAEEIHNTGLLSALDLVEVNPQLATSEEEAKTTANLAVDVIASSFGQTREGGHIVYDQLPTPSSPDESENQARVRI

[6] = molecular target: T3, Proteasome subunit beta (Trypanosoma cruzi) (UniProt O96673); assay: Trypanosoma cruzi proteasome chymotrypsin-like activity (TcProtChymo) assay.; note: in the data most compounds retested in dose-response had high values; format: functional; conditions: 9.37 µM
T3 sequence (whole entry): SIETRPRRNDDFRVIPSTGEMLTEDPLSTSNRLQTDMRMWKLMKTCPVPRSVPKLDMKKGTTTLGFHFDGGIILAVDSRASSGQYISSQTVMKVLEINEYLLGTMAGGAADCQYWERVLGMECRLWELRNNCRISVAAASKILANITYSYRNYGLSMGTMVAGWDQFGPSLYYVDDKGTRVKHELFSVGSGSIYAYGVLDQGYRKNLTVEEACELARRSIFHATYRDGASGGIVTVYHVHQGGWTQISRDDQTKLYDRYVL

Homo sapiens = species: Homo sapiens; assay: To identify inhibition of the IFN signalling (Jak-Stat) pathway via expression of an eGFP reporter gene under the control of an IFN-stimulated response element (ISRE) containing MxA promoter.; format: functional; conditions: 30 µM
[7] = molecular target: T4, Tyrosyl-tRNA synthetase, putative (Trypanosoma cruzi (strain CL Brener)) (UniProt Q4DSP6); assay: Trypanosoma cruzi tyrosyl tRNA synthetase (TcYRS) _High Tyrosine SOP; format: functional; conditions: 30 µM; note: in the data most compounds retested in dose-response had high values
T4 sequence (whole entry): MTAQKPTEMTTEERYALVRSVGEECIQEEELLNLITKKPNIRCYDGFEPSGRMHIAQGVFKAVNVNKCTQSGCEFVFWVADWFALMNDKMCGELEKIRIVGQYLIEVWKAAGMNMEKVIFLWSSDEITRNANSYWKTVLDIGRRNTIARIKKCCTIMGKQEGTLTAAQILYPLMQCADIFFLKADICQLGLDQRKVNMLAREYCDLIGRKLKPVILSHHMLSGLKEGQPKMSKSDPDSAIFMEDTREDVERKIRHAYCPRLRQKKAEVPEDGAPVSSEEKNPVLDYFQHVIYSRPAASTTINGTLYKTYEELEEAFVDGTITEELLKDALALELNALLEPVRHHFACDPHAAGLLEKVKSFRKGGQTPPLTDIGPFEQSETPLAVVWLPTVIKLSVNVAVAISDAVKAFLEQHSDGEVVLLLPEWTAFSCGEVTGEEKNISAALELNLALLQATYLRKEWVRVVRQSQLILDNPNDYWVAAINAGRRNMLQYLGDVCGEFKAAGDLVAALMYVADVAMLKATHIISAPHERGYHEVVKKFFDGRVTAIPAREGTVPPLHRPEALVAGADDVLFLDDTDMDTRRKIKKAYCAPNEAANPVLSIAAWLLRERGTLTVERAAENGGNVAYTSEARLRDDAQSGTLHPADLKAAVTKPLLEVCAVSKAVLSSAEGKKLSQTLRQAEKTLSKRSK

[8] = molecular target: T4, Tyrosyl-tRNA synthetase, putative (Trypanosoma cruzi (strain CL Brener)); assay: Trypanosoma cruzi tyrosyl tRNA synthetase (TcYRS) SOP; format: functional; conditions: 30 µM
[9] = molecular target: Chromo domain-containing protein 1 (Saccharomyces cerevisiae (strain ATCC 204508 / S288c) (Baker's yeast)) (UniProt P32657); assay: ScCHD-1 Enzyme Inhibition Assay; format: functional; conditions: 30 µM; note: in the data most compounds retested in dose-response had high values
Sequence of Chromo domain-containing protein 1 (Saccharomyces cerevisiae (strain ATCC 204508 / S288c) (Baker's yeast)) (P32657 whole entry, the tested form may be a part): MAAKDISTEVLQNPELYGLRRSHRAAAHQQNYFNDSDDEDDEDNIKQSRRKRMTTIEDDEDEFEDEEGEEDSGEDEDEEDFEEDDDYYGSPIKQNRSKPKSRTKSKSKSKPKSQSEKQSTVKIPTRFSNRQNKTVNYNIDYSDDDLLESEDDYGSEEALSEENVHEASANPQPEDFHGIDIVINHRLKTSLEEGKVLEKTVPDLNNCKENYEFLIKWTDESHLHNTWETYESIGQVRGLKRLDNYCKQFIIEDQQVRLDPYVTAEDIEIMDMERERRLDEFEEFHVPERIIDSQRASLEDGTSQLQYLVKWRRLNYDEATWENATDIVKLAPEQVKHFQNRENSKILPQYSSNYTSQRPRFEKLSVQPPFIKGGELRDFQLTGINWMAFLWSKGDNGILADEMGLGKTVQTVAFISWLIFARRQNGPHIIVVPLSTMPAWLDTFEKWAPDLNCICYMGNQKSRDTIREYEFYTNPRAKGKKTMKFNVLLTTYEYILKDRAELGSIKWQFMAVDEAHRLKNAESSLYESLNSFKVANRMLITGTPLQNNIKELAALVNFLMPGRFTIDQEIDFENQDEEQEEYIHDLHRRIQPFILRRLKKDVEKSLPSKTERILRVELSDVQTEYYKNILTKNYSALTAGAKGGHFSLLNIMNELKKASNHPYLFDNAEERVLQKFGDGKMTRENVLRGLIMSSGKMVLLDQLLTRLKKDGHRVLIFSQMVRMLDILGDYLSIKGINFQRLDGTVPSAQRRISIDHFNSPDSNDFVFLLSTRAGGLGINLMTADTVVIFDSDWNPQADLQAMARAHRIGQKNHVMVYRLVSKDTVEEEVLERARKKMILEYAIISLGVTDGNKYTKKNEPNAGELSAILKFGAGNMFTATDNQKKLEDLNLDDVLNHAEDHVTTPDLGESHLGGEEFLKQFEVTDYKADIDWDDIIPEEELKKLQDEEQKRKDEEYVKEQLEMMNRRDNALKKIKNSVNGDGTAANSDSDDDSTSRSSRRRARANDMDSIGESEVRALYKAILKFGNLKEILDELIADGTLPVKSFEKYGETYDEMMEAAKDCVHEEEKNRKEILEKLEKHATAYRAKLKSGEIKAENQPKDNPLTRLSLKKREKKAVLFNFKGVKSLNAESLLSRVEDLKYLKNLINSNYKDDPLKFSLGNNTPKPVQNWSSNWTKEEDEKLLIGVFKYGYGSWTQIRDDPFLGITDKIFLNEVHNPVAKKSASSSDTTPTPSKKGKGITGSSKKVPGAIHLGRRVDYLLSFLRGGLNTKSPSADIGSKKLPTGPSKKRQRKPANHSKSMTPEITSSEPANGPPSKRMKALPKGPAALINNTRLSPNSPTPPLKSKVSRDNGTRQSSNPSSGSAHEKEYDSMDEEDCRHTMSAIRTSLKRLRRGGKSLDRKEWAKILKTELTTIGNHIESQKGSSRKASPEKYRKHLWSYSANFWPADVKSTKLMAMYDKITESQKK

Sequence of Protein translocase subunit SecA (Escherichia coli (strain K12)) (P10408 whole entry): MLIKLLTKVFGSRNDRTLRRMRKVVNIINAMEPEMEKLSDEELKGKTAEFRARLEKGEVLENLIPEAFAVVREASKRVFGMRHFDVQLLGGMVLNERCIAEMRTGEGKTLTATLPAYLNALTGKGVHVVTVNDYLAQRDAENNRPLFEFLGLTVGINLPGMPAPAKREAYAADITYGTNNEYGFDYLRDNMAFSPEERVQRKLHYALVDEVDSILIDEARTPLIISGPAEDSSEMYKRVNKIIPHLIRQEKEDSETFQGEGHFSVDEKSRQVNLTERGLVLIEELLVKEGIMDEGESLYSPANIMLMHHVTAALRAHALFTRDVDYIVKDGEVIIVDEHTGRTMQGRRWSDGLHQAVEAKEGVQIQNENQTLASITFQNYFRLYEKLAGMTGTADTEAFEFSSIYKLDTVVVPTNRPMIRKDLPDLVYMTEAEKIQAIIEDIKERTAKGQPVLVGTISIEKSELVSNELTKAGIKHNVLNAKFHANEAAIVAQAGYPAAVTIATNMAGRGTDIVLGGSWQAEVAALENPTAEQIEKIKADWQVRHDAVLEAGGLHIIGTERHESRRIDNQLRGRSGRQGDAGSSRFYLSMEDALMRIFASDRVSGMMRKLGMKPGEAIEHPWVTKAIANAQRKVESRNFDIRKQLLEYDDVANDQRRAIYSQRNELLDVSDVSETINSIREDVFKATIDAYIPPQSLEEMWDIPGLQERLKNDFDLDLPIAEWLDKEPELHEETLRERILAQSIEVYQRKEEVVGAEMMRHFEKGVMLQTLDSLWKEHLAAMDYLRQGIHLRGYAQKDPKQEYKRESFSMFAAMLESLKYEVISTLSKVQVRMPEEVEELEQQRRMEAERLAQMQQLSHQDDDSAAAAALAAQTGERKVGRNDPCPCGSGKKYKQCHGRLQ

Structure (SMILES)	Percent Effect [1] [%]	Percent Effect [2] [%]	Percent Effect [3] [%]	Percent Effect [4] [%]	Percent Effect (Trypanosoma cruzi) [%]	Percent Effect [5] [%]	Percent Effect [6] [%]	Percent Effect (Homo sapiens) [%]	Percent Effect [7] [%]	Percent Effect [8] [%]	Percent Effect [9] [%]
CN1C(=O)C(c2ccccc2)CC12CCN(CCOCCO)CC2 (stereo not given)	1.44	10.7	-6.48	0.314	-9.64	3.12	19.2	15.2	3.83	-8.64	-5.07
Cc1ccc(-n2nnc(CC(=O)N3CCSCC3)c2C)cc1	-3.7	20.8	-1.3	11.8	3.83	-5.52	11.2	-2.27	5.38	21	-9.71
O=C(c1ccncc1F)N1CCN(CC2CC2)c2ncccc2C1	-8.25	-1.33	4.65	-2.72	-9.63	-14.6	10.2	-11	-6.35	-10.3	-9.4
Cc1nn(C)c(C)c1CCC(=O)N1CCCC1Cn1cccn1 (stereo not given)	-4.71	-2.7	5.43	-1.49	-3.52	2.08	3.63	-0.691	1.98	11	1.96
CN(C(=O)c1cccc(C(=O)NS(C)(=O)=O)c1)c1ccccc1	-5.66	15.6	1.54	14.7	6.98	-24.8	16.5	4.53	6.45	13.6	-2.26
Cn1cnnc1C1CCN(C(=O)CCCOc2ccccc2F)CC1	-5.06	10.4	-2	4.13	-7.87	4.98	2.53	14.2	3.88	7.32	-2.08
CS(=O)(=O)NCCCN1CCCC1Cc1ccccc1 (stereo not given)	-4.3	0	-5.49	11.9	3.49	-3.42	9.09	13	5.42	16.5	-3.37
CN(Cc1ccsc1)C(=O)c1cc2c([nH]c1=O)CCCC2=O	-3.09	13.5	-2.3	9.82	-2.32	-0.185	16.5	3	4.95	18.3	-6.06
Cc1csc(CNC(=O)NC2CCN(c3ncccn3)CC2)n1	-4.13	11	-4.87	16.2	4.37	-3.19	12.6	5.21	10.4	25.9	-3.12
Cc1noc([C@@H]2C[C@H]3OCC[C@H]3N(S(C)(=O)=O)C2)n1	-1.89	11	-9.13	8.3	4.37	-1.6	9.5	1.34	6.25	8.64	-4.65
CC(C)NC(=O)c1n[nH]c(-n2cnnc2)n1	-5.17	9.33	-5.08	5.32	1.77	-4.05	2.77	2.63	4.23	10.3	-8.26
CCn1c(C)cc(C(=O)N2CCCC(c3nc(C)no3)C2)c1C (stereo not given)	-3.15	15.6	3.61	-3.42	2.06	1.47	17.5	14.4	8.57	9.41	-22.5
O=C(CCNS(=O)(=O)c1ccccc1)NCc1ccoc1	-5.05	5.33	-0.901	7.78	7.11	-0.521	12	12.9	8.2	16.1	-4.93
COCc1ccccc1CNc1cc(N2CCCC2CO)ncn1 (stereo not given)	-4.86	18.2	-4.12	3.3	-2.43	1.07	11.7	7.92	5.83	19.5	-6.07
O=C1CCSCC(C(=O)N2CCCC2)N1 (stereo not given)	-1.89	0	2.29	-5.9	-3.33	-1.36	3.37	-3.33	1.07	5	-1.55
CCOCCN1CCN(Cc2nc(C3CC3)no2)CC1CC (stereo not given)	-6.05	5.48	6.32	25.2	10.4	0.909	9.41	2.26	3.23	7.5	-5.89
c1cnc(N2CCOC3(CCN(CC4CCCCC4)CC3)C2)nc1	0.617	13.3	14.1	-0.802	-5.12	-2.1	14.7	10.1	5.32	11.5	-3.47
Cc1ccc(NC(=O)c2n[nH]c(-n3cnnc3)n2)cc1C	-5.16	9.33	-5.75	-2.63	4.32	21.6	-10.7	-2.17	8.47	10.3	-18.6
O=C(C1CCS(=O)(=O)C1)N1CCN(c2cnccn2)CC1 (stereo not given)	-5.3	16.2	-5.15	-2.95	-7.52	0.185	6.46	14.3	5.94	15.8	-4.21
CCOCCn1nc(C)cc1C(=O)N1CCOCC(CO)C1 (stereo not given)	-2.3	18.9	0.311	24.4	7.14	31.9	22.1	1.44	3.7	12.2	-10.6
